{"source": "PubChem BioAssay AID1209", "about": "(Sanford-Burnham Center for Chemical Genomics, 2008)", "note": "About 810 (0.43%) of roughly 190,000 compounds were called active. Cut-off read from the data, not from the text of the source: active = inhibition above about 50%; inactive = the rest. Only a selection was taken, and actives are over-represented in it overall.", "data": [{"target": "Mannose-6-phosphate isomerase (Homo sapiens) (UniProt P34949)", "sequence (P34949 whole entry, looked up)": "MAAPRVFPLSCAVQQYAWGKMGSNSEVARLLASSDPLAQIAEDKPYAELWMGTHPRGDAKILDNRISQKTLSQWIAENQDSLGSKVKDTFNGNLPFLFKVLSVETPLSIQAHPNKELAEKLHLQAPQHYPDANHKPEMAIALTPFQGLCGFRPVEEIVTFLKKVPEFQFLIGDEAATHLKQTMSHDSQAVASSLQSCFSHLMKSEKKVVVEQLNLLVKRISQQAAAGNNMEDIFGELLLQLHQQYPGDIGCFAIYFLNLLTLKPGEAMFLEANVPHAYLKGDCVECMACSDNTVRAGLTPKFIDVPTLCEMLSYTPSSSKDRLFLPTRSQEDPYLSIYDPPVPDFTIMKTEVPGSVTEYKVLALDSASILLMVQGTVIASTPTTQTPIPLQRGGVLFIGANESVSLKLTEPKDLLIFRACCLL", "assay": "MPI enzyme activity inhibition – biochemical, fluorescence intensity, coupled assay, primary screen (AID 1209);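 note: plate controls were DMSO vehicle for no effect and wells lacking substrate for full effect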", "conditions": "purified PMI enzyme, at 20 µM, hits give high values", "values": [{"smiles": "Cc1ccc(-n2c(N)c(C(=O)N3CCCCC3)sc2=S)cc1", "inhibition": "22.6% (inactive)"}, {"smiles": "O=C(NCCN1CCCC1)c1ccc(Cn2c(=S)[nH]c3ccc(Br)cc3c2=O)cc1", "inhibition": "-24.9% (inactive)"}, {"smiles": "O=C(Cc1cnn(-c2ccccc2)c1)c1ccc(O)c(O)c1O", "inhibition": "70.8% (active)"}, {"smiles": "Cc1ccc(NC(=O)NC(=O)CN2C(=O)NC3(CCCCCCC3)C2=O)c(C)c1", "inhibition": "9.5% (inactive)"}, {"smiles": "CN(C)c1ccc(C(=S)NCc2ccco2)cc1", "inhibition": "50.7% (active)"}, {"smiles": "COc1ccc(N2CCC(CNC(=O)Nc3ccc(C)c(C)c3)C2)cc1", "note": "(configuration not stated)", "inhibition": "43.1% (inactive)"}, {"smiles": "O=C1CCC([N+](=O)[O-])C(c2ccccc2Cl)N1", "note": "(configuration not stated)", "inhibition": "2.8% (inactive)"}, {"smiles": "CNC(=O)c1nn(-c2ccc(Cl)cc2)ccc1=O", "inhibition": "6.2% (inactive)"}, {"smiles": "O=c1oc2cc(OCc3ccc(C(F)(F)F)cc3)ccc2cc1-c1ccccn1", "inhibition": "-7% (inactive)"}, {"smiles": "CCOC(=O)c1sc(N)c(C(N)=O)c1C", "inhibition": "64.3% (active)"}, {"smiles": "COc1ccc(OC)c(NC2c3ccccc3C(=O)N2c2cccnc2)c1", "note": "(configuration not stated)", "inhibition": "-11.1% (inactive)"}, {"smiles": "Cc1ccc(S(=O)(=O)NCC(=O)N(CC(=O)NC(C)(C)C)Cc2cccs2)cc1", "inhibition": "-16% (inactive)"}, {"smiles": "O=C(CN1CCN(Cc2ccccc2)CC1)c1ccccc1", "inhibition": "2% (inactive)"}, {"smiles": "COc1ccc(N2C(=O)CSCC2=O)cc1OC", "inhibition": "1.2% (inactive)"}, {"smiles": "CCCn1nnnc1NC(=O)c1ccc(C)cc1Cl", "inhibition": "54.4% (active)"}, {"smiles": "O=C(c1ccc(Cl)cc1)c1ccc(CN2C(=O)c3ccccc3C2=O)o1", "inhibition": "6.4% (inactive)"}, {"smiles": "CNc1nc(-c2ccccc2)[n+](-c2ccc(C)cc2)s1", "inhibition": "89.5% (active)"}, {"smiles": "CC(C)c1ccc(C2CC(=O)N3CN(C)CSC3=C2C#N)cc1", "note": "(configuration not stated)", "inhibition": "40.6% (inactive)"}, {"smiles": "O=S(=O)(c1cccs1)N1CCN(c2ccccn2)CC1", "inhibition": "5.9% (inactive)"}, {"smiles": "CCOc1ccc(OCC)c(NC(=O)CN2CCN(c3cccc(C)c3)CC2)c1", "inhibition": "16.7% (inactive)"}, {"smiles": "COc1ccc(C2CC2/C(C)=N/OC(=O)c2ccc(F)cc2)cc1", "note": "(configuration not stated)", "inhibition": "73.5% (active)"}, {"smiles": "O=C(CCc1nnc(COc2ccccc2)o1)NCc1ccc(Cl)s1", "inhibition": "5.4% (inactive)"}, {"smiles": "CCCCOc1ccc(-c2c(C(=O)Nc3ccccc3)c(C)[nH]c(=S)c2C#N)cc1", "inhibition": "13.9% (inactive)"}, {"smiles": "COc1cccc(C=Nc2cc(C)on2)c1O", "inhibition": "13.5% (inactive)"}, {"smiles": "Cc1ccc(NC(=S)Nn2cnnc2)cc1", "inhibition": "61.8% (active)"}, {"smiles": "O=C(c1nn2c(C(F)(F)F)cc(-c3cccs3)nc2c1Cl)N1CCCc2ccccc21", "inhibition": "-11.4% (inactive)"}, {"smiles": "Cc1c(-c2ccccc2)[n+](=O)c(-c2ccc(Cl)cc2)c(C)n1[O-]", "inhibition": "4.1% (inactive)"}, {"smiles": "CS(=O)(=O)Nc1ccc2[nH]c(=O)[nH]c2c1", "inhibition": "3.3% (inactive)"}, {"smiles": "CN(C)c1cc(N/N=C/c2ccc(Cl)cc2)nc(N(C)C)n1", "inhibition": "67.4% (active)"}, {"smiles": "COc1ccc2sc(/C=C/c3ccccc3O)[n+](C)c2c1", "inhibition": "4.3% (inactive)"}, {"smiles": "O=c1ccc2cc3c([nH]c4ccc(Br)cc43)oc-2c1O", "inhibition": "70.2% (active)"}, {"smiles": "CC(C)(C)NC(=O)COC(=O)/C=C/c1ccccc1[N+](=O)[O-]", "inhibition": "1.1% (inactive)"}, {"smiles": "CCOc1ccccc1NC(=O)C1CCN(S(=O)(=O)c2c(C)nn(C)c2C)CC1", "inhibition": "112% (active)"}, {"smiles": "Cc1ccc(NC(=O)c2ccc(N/N=C/c3cccc(O)c3)c([N+](=O)[O-])c2)cc1", "inhibition": "5.1% (inactive)"}, {"smiles": "Cc1cc(NC(=O)C23CC4CC(C2)CC(n2cnc([N+](=O)[O-])n2)(C4)C3)no1", "inhibition": "2.7% (inactive)"}, {"smiles": "COc1ccc(NC(=S)Nc2ccc3snnc3c2)cc1", "inhibition": "25% (inactive)"}, {"smiles": "COc1ccccc1NC(C)C(=O)Nc1ccc(C(C)=O)cc1", "note": "(configuration not stated)", "inhibition": "19.5% (inactive)"}, {"smiles": "Cn1c(COc2ccc([N+](=O)[O-])cc2)nnc1SCC(N)=O", "inhibition": "-9.7% (inactive)"}, {"smiles": "COc1cccc(NC(=O)Nc2ccc3nsnc3c2)c1", "inhibition": "1.7% (inactive)"}, {"smiles": "CCOc1ccc(/C=N/n2cnnc2)cc1", "inhibition": "84.4% (active)"}, {"smiles": "CCOc1ccccc1CN1CCN(S(=O)(=O)CC)CC1", "inhibition": "3.5% (inactive)"}, {"smiles": "O=[N+]([O-])c1cc(/C=N/n2c(-c3ccncc3)n[nH]c2=S)ccc1Cl", "inhibition": "2.2% (inactive)"}, {"smiles": "O=C(NNC(=O)C1C2CCC(C2)C1C(=O)O)c1cccc(Cl)c1", "note": "(configuration not stated)", "inhibition": "-7.9% (inactive)"}, {"smiles": "CCOC(=O)NC1(NCC(C)C)Oc2ccccc2O1", "inhibition": "42.4% (inactive)"}, {"smiles": "O=C(O)/C(=C/c1ccco1)c1ccccc1", "inhibition": "-8% (inactive)"}, {"smiles": "CCc1ccc(C(=O)COC(=O)c2nn(C)c(=O)c3ccccc23)cc1", "inhibition": "-3.7% (inactive)"}, {"smiles": "O=C1NCCCC2c3cc(O)c4ccccc4c3OC12N1CCCCC1", "note": "(configuration not stated)", "inhibition": "21% (inactive)"}, {"smiles": "O=c1cc(O)nc(SCc2ccccc2)[nH]1", "inhibition": "17.4% (inactive)"}, {"smiles": "C=CCn1c(C)nc2ccccc2c1=O", "inhibition": "10% (inactive)"}, {"smiles": "COc1cc(NC(C(=O)Nc2cccc(C(C)=O)c2)c2ccccc2)cc(OC)c1OC", "note": "(configuration not stated)", "inhibition": "16.5% (inactive)"}, {"smiles": "CCn1c(SCC(=O)N2CCCc3ccccc32)nnc1-c1ccoc1C", "inhibition": "-2.9% (inactive)"}, {"smiles": "COc1cc(-c2nnc(SCc3cc(=O)oc4cc(O)c(O)cc34)o2)cc(OC)c1OC", "inhibition": "60.1% (active)"}, {"smiles": "CCC1S/C(=N/C(=O)NC2CCCCC2)NC1=O", "note": "(configuration not stated)", "inhibition": "-8.6% (inactive)"}, {"smiles": "CCOC(=O)Cc1csc(NC(=O)NC2(C(F)(F)F)Oc3cc(Cl)c(Cl)cc3O2)n1", "inhibition": "57.5% (active)"}, {"smiles": "Cc1ccc(O)c(C(=O)c2cnc3c(c2)CN(C)C(=O)N3)c1", "inhibition": "3.7% (inactive)"}, {"smiles": "Cc1ccc(NS(=O)(=O)c2cc(C(=O)Nc3cccc(N(C)S(C)(=O)=O)c3)ccc2C)c(C)c1", "inhibition": "5.7% (inactive)"}, {"smiles": "O=C(CSc1nnnn1-c1ccccc1)N1CCc2ccccc2C1", "inhibition": "4% (inactive)"}, {"smiles": "COCCNC(=S)Nc1cc(S(=O)(=O)N2CCOCC2)ccc1N1CCCCC1", "inhibition": "63.1% (active)"}, {"smiles": "N/C(=N/O)c1nc(N2CCCCC2)nc(N2CCCCC2)n1", "inhibition": "2.2% (inactive)"}, {"smiles": "CCC(C)c1ccccc1NC(=O)Cc1coc2cc3c(cc12)CCC3", "note": "(configuration not stated)", "inhibition": "19.4% (inactive)"}, {"smiles": "CCOc1ccc(CCNC(=O)COC(=O)c2cccc(OC)c2O)cc1OCC", "inhibition": "5.3% (inactive)"}, {"smiles": "N#Cc1c(N2CCCC2)nc(N)c2c(N)nc(N3CCCC3)cc12", "inhibition": "6.9% (inactive)"}, {"smiles": "CCN(CC)C(=O)C(=O)N/N=C/c1ccc(C(=O)O)cc1", "inhibition": "15.8% (inactive)"}, {"smiles": "CCC(Sc1nc2ncnc(N)c2[nH]1)C(=O)O", "note": "(configuration not stated)", "inhibition": "64.8% (active)"}, {"smiles": "Cc1cc2oc(=O)cc(CN3CCCc4ccccc43)c2cc1C", "inhibition": "-11.2% (inactive)"}, {"smiles": "CCOc1ccc(OCC)c(NC(=O)CN2CCN(CC)CC2)c1", "inhibition": "57.9% (active)"}, {"smiles": "CN(C)S(=O)(=O)c1cccc(NC(=S)Nc2ccc3cn[nH]c3c2)c1", "inhibition": "44.4% (inactive)"}, {"smiles": "O=C(CCCN1C(=O)/C(=C/c2ccccc2)SC1=S)Nc1ccc(O)cc1", "inhibition": "73% (active)"}, {"smiles": "CC1=C(CC(=O)c2ccc(Cl)cc2)C(=O)c2ccccc2C1=O", "inhibition": "-15.5% (inactive)"}, {"smiles": "CN(CC(=O)NC(=O)NCc1ccccc1)Cc1ccc(Cl)c(Cl)c1", "inhibition": "14% (inactive)"}, {"smiles": "COc1ccc(C2CN=NC23CCCc2ccccc2C3=O)cc1", "note": "(configuration not stated)", "inhibition": "3.1% (inactive)"}, {"smiles": "Cc1ccc(C)c(NC(=O)CSc2nnc(C)c(=O)n2N)c1", "inhibition": "-3% (inactive)"}, {"smiles": "Cc1ccsc1/C=C/C(=O)O", "inhibition": "-2.7% (inactive)"}, {"smiles": "O=[N+]([O-])c1ccc(-c2cn(-c3ccccc3)c(=S)[nH]2)cc1", "inhibition": "-1.9% (inactive)"}, {"smiles": "Cc1nn(C)c(C)c1CS(=O)(=O)c1ccccc1", "inhibition": "-8.9% (inactive)"}, {"smiles": "Cc1ccc(C(c2nnnn2C(C)(C)C)N2CCC(C)CC2)cc1", "note": "(configuration not stated)", "inhibition": "-7.6% (inactive)"}, {"smiles": "Cc1cccc(N2C(=O)CC(Sc3ncn[nH]3)C2=O)c1", "note": "(configuration not stated)", "inhibition": "34.7% (inactive)"}, {"smiles": "O=C(CN1CCCC1)Nc1cc(F)ccc1F", "inhibition": "-1.6% (inactive)"}, {"smiles": "CC1Cc2ccccc2N1C(=O)CSc1nnc(-c2ccc(S(=O)(=O)N3CCCC3)cc2)n1C", "note": "(configuration not stated)", "inhibition": "60.6% (active)"}, {"smiles": "Cc1sc2ccc3sccc3c2[n+]1C", "inhibition": "-21.2% (inactive)"}, {"smiles": "Cc1nc2ccccc2c(C)c1C(=O)c1ccccc1", "inhibition": "-1.1% (inactive)"}, {"smiles": "Cn1c(NC(=O)Cc2cccc3ccccc23)cc(=O)n(C)c1=O", "inhibition": "7.2% (inactive)"}, {"smiles": "O=C(N/N=C\\c1ccc(-c2ccccc2[N+](=O)[O-])o1)C1COc2ccccc2O1", "note": "(configuration not stated)", "inhibition": "33.9% (inactive)"}, {"smiles": "COC(=O)c1sc(=S)n(-c2cccc(Cl)c2)c1N", "inhibition": "75.9% (active)"}, {"smiles": "CCn1nc(CC(=O)Nc2nnc(CC(=O)N3CCCCC3)s2)c2ccccc2c1=O", "inhibition": "4.6% (inactive)"}, {"smiles": "COCCN=c1scc(-c2cccs2)n1/N=C(\\C)c1ccco1", "inhibition": "-16.8% (inactive)"}, {"smiles": "Oc1ccc(/C=N/Nc2cc(N3CCOCC3)nc(N3CCOCC3)n2)cc1O", "inhibition": "76.8% (active)"}, {"smiles": "CCN(CC)c1ccc(NC(=O)COc2ccccc2C)cc1S(=O)(=O)Nc1ccccc1OC", "inhibition": "38.9% (inactive)"}, {"smiles": "O=C(CCN1CCOCC1)c1ccc(Cl)cc1", "inhibition": "25.9% (inactive)"}, {"smiles": "O=C(N/N=C/c1ccc(N2CCOCC2)o1)c1cccc(F)c1", "inhibition": "-2.7% (inactive)"}, {"smiles": "CC(=O)c1ccc(Nc2cc(C)nc3ccc(C)cc23)cc1", "inhibition": "11.3% (inactive)"}, {"smiles": "CCN(C(=O)c1ccnn1C)c1ccccc1", "inhibition": "-6.3% (inactive)"}, {"smiles": "COCCn1c(SCCN2CCCCC2)nc2ccccc2c1=O", "inhibition": "3.5% (inactive)"}, {"smiles": "CCOC(=O)N1CCN(C(=O)Cn2ccc3c(OC)cccc3c2=O)CC1", "inhibition": "3.2% (inactive)"}, {"smiles": "Cc1ccc2nc3c(c(N)c2c1)CCN3c1ccccc1", "inhibition": "0.5% (inactive)"}, {"smiles": "O=C(CSc1ccc2c(c1)OCCO2)Nc1cccc(S(=O)(=O)N2CCCCC2)c1", "inhibition": "12.6% (inactive)"}, {"smiles": "c1cc2c3c(cccc3c1)C(N1CCCCCC1)=N2", "inhibition": "15.8% (inactive)"}]}]}
